# In PubChem BioAssay (EPA / NIEHS):
# Activity calls are given as the source filed them. The calls were made as follows: active = hit-call score of the fitted dose curve at least 0.9, where 1 is the maximum; inactive = score below 0.9.
# Read-out: Vascular cell adhesion molecule 1 (VCAM1), VCAM1 (gene 7412)
# Test: BSK_LPS_VCAM1: BioMAP Diversity Plus: LPS Assay for Vascular cell adhesion molecule 1 (VCAM1) Biomarker Activity (AID 2283086)
# Settings: primary human HUVEC with PBMC; actives raise or lower the signal
# Procedure: BSK_LPS is a cell-based, multiplexed-readout assay that uses umbilical vein endothelium and peripheral blood mononuclear cells, a human vascular primary cell co-culture, with measurements taken at 24 hours after chemical dosing in a 96-well plate.BSK_LPS_VCAM1 is an assay component measured in the BSK_LPS assay. It measures VCAM-1 antibody related to regulation of gene expression using ELISA technology.Data from the assay component BSK_LPS_VCAM1 was analyzed into 1 assay endpoint. This assay endpoint, BSK_LPS_VCAM1, was analyzed with bidirectional fitting relative to DMSO as the negative control and baseline of activity. Using a type of binding reporter, gain or loss-of-signal activity can be used to understand changes in the signaling as they relate to the gene VCAM1. Furthermore, this assay endpoint can be referred to as a primary readout, because this assay has produced multiple assay endpoints where this one serves a signaling function. To generalize the intended target to other relatable targets, this assay endpoint is annotated to the cell adhesion molecules intended target family, where the subfamily is Immunoglobulin CAM.
# The levels of cell surface (or secreted, indicated by the prefix "s") biomarker endpoints were measured by ELISA. Overt cytotoxicity to cells in confluent adherent cultures (all systems other than the BT system) was assessed by measuring total protein levels using sulforhodamine B (SRB) staining in parallel cultures at the time of biomarker measurements, indicated as SRB endpoints. For proliferation assays for adherent cell types, individual cell types are cultured at sub-confluence and relative cell numbers quantified by SRB staining at time points optimized for each system (48 h: 3C and CASM3C systems; 72 h: BT and HDF3CGF systems; 96 h: SAg system). SRB was performed by staining cells with 0.1% SRB after fixation with 10% TCA and reading wells at 560 nm.Viability and proliferation of PBMC (T cells) was quantified by Alamar Blue reduction for the SAg and BT systems. For PBMC viability (referred to as PBMC Cytotoxicity within the assay endpoint names), cells were plated (75,000/well in a 96-well plate) and then chemical samples added for 1 h before addition of activators, SEB and TSST-1 (20 ng/mL final concentration each). Cells were incubated for 90 h. Then, Alamar Blue (20 uL/well) (Invitrogen, Cat DAL1100) was added for 6 h, and the plates were read with a fluorescence microplate reader at 546/580 nm (excitation/emission). For PBMC proliferation, cells were plated and activated as above but incubated for only 16 h prior to addition of Alamar Blue. Plates were read after 6 h.
SMILES,outcome,AC50
CC(=O)CC(c1ccccc1)c1c(O)c2ccccc2oc1=O (stereo not given),inactive,
O=NO,inactive,
CCCCC(CC)CO (stereo not given),inactive,
CC(C)COC(=O)CCCCC(=O)OCC(C)C,inactive,
COC(=O)CCCC(=O)OC,inactive,
O=C(O)c1[nH]n(-c2ccc(S(=O)(=O)O)cc2)c(=O)c1N=Nc1ccc(S(=O)(=O)O)cc1,inactive,
C=CCCCCCCCCCCCC,inactive,
CCC(C)N(C)C(=O)c1cc2ccccc2c(-c2ccccc2Cl)n1 (stereo not given),inactive,
O=C(O)CN(CC(=O)O)CC(=O)O,inactive,
O=Cc1ccccc1C=O,inactive,
CC(=O)OCC(COC(C)=O)OC(C)=O,inactive,
C/C=C/c1ccc(OC)cc1,inactive,
COc1ccc(C(=O)Nc2nc3ccccc3c(NCc3ccccc3)c2C#N)cc1,,4.78 µM (active)
CCOCCOCCO,inactive,
CCCCc1nc2cccnc2n1Cc1ccc(-c2ccccc2-c2nnn[nH]2)cc1,inactive,
CC(=O)OC1CC(C)OC(C)O1 (stereo not given),inactive,
Cc1ccc(C(C)(C)C)c(O)c1,inactive,
Cc1ccc(-c2cc(C(F)(F)F)nn2-c2ccc(S(N)(=O)=O)cc2)cc1,,31.7 µM (active)
CC(=O)O,inactive,
Cc1occc(=O)c1O,inactive,

SMILES,outcome,AC50
CC(C)c1cccc(C(C)C)c1,inactive,
Nc1nc(Cl)nc2c1ncn2[C@H]1C[C@H](O)[C@@H](CO)O1,inactive,
CN(C)CCCN(C)CCCN(C)C,inactive,
CN(C)C(=O)NC1(c2ccccc2)CCN(CCC[C@]2(c3ccc(Cl)c(Cl)c3)CCCN(C(=O)c3ccccc3)C2)CC1,,6.96 µM (active)
N[C@@H](Cc1c[nH]c2ccccc12)C(=O)O,inactive,
Cc1cc(SC2=C(O)C[C@@](CCc3ccc(N)cc3)(C(C)C)OC2=O)c(C(C)(C)C)cc1CO,inactive,
CSc1ccc(Oc2ccc(S(N)(=O)=O)cc2CN(C)C)cc1C,inactive,
CC(C)(C)c1ccccc1,inactive,
Oc1ccc(O)cc1,,20 µM (active)
CS(=O)(=O)c1ccc([C@@H](C[C@H]2CCC(=O)C2)C(=O)Nc2cnccn2)cc1Cl,inactive,
C/C=C/C=C/C(=O)O,inactive,
CCN(CC)CCOc1ccc(C(=C(Cl)c2ccccc2)c2ccccc2)cc1,,13.2 µM (active)
CCCCCCCCCCCCCCCCO,inactive,
CC(C)(O)c1ccc(CNC(=O)c2cccnc2Oc2ccc(F)cc2)cc1,inactive,
NC1CCCCC1,inactive,
OCC(O)CO,inactive,
O=C1NC(=O)C(c2ccccc2)(c2ccccc2)N1,inactive,
C#CC(O)C(CC)CCCC (stereo not given),inactive,
O=[Si]=O,inactive,
CCCCCCC(CCCCCCCCCCC(=O)OCC(COC(C)=O)OC(C)=O)OC(C)=O (stereo not given),inactive,
